Screening results (PubChem BioAssay)
Only a selection was taken, and hits are over-represented in it overall.
KDM5B inhibitor = Primary screen for KDM5B Histone Demethylases FDH-coupled qHTS | hit rate 2.6% among 220,000 | KDM5B demethylase, FDH-coupled NADH fluorescence (FDH is formaldehyde dehydrogenase) | Potency, µM (highest dose often 57.7 µM), usual class: inhibitors; active = well fitted inhibition curve with a large enough effect; note: nearly all actives have a fitted effect of over 70% in size
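Here, H3K4me3 peptide (12.5 µM in substrate mix) is demethylated by KDM5BΔAP, 200 nM final, after 10 min compound exposure. Formaldehyde product is coupled through FDH (0.25 U/mL in mix) to NADH fluorescence; 30-min ΔRFU feeds dose-response curves.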
Each line names hits and unclear results; the compound was inactive in the other large screens.

COC(=O)[C@@H](Cc1c[nH]c2ccccc12)NC(=O)[C@@H]1CN(C(=O)c2cccnc2)CCN1C(=O)NC(C)C	none
COc1ccc(C(=O)N[C@H]2C[C@H]3C(=O)Nc4ccc(-c5ccsc5)cc4C(=O)N3C2)cc1	none
CC1CCCN(C(=O)C2CCN(Cc3ccc(C(F)(F)F)cc3)CC2)C1 (centres undefined)	none
O=C(O)COCc1ccccc1Cl	none
O=C(NCc1ccc(F)cc1)C1CCc2sc(C(=O)N3CCCC3)cc2C1 (centres undefined)	none
Cc1noc([C@@H]2CN(C(=O)c3cccc4[nH]ccc34)C[C@H]2CO)n1	KDM5B inhibitor 28.2µM
Cc1ccc(-c2ccc3nnc(CNC(=O)c4ccccc4C)n3n2)cc1C	KDM5B inhibitor 28µM
Cc1ccc(-n2nc(C)c(C(=O)N3CCc4ccccc4C3)c2-n2cccc2)cc1	none
Fc1ccc(-c2[nH]ncc2CNCc2cccs2)cc1	none
COc1ccc2cc(C(=O)N3CCN4CCS(=O)(=O)N(C5CC5)C(=O)C4C3)[nH]c2c1 (centres undefined)	none
Cn1cc([C@@H](NC(=O)C2CCN(Cc3ccco3)CC2)C2CC(O)C2)cn1 (some centres undefined)	none
O=C1CN(Cc2ccccc2)CCN1c1ccc(Cl)nn1	none
O=C(COC(=O)COc1ccc(Br)cc1)Nc1ncc(C(F)(F)F)cc1Cl	none
CC(C)Cc1cnc2c(c1SCC(=O)NC(C)C)c(=O)n(C)c(=O)n2C	none
C#CCNC(=O)[C@@H]1Cc2cn(Cc3ccncc3)c3cccc(c23)[C@H](CC(C)C)N1	none
CN(CC1CCOCC1)S(=O)(=O)c1ccc2c(c1)CCCC2	none
CNS(=O)(=O)CCNc1nc(-c2ccccn2)nc2c1c(C)nn2C	KDM5B inhibitor 22µM
COC(=O)c1c(C)cccc1NC(=O)c1nn(C)c(=O)c2ccccc12	none
COCCCNC(=O)c1c(-c2ccccc2)c(-c2ccccc2)nn(C)c1=O	none
COc1ncccc1N1CC2(COCC(=O)N(Cc3cccc(OC(F)(F)F)c3)C2)C1	KDM5B inhibitor 7.1µM
COc1ccc(C2=C(C=O)C(c3ccccc3)c3ccccc3O2)cc1 (centres undefined)	none
O=C1NCc2ccccc2CC12CCCN2CC1=CCCCC1 (centres undefined)	none
CCS(=O)(=O)CC(=O)O	none
CNC(=O)c1cc2cc(-c3c(C)noc3C)nc(-c3cccc(CO)c3)c2o1	KDM5B inhibitor 35µM
Cc1ccccc1CN1CC[C@H](c2nc3ccc(F)cc3[nH]2)C1	none
CC1CCCCN1CCCCNC(=O)CCc1ccc(C#N)cc1 (centres undefined)	none
O=C(c1ccccc1F)N1CCC2(CC1)NC(=O)N(Cc1ccc(F)cc1)C2=O	none
Cc1ccc(OCc2nc(C3CCCN3C(=O)Nc3ccc(C)c(F)c3)no2)cc1 (centres undefined)	none
COc1ccc(OCCN(C)c2nc(-c3cccnc3)nc3ccccc23)cc1	none
COc1ccc(Cl)cc1C(=O)N1C[C@@H](CO)[C@H](c2ccncc2)C1	none
CN(C)CCNc1nnnc2c1sc1nc(N3CCOCC3)c3c(c12)CC(C)(C)OC3	none
COC(=O)c1sc(NC(=O)COC(=O)c2ccc3c(c2)NC(=O)CS3)c(C(=O)OC)c1C	none
CSCc1nnc2c3ccccc3c(-c3ccc(C)c(S(=O)(=O)N(C)CCO)c3)nn12	none
CN(C)c1nc2c(c(=O)[nH]1)CCN(CCc1ccccc1)CC2	none
Cc1n[nH]c(C)c1S(=O)(=O)Nc1cccc([N+](=O)[O-])c1	none
COC(=O)[C@@H]1Cc2c([nH]c3ccccc23)[C@H]2C[C@@H](NCCCn3ccnc3)C[C@@H](c3ccc(F)cc3)N21	KDM5B inhibitor 12.6µM
COc1ccccc1CNC(=O)Cc1csc2nc(-c3ccc(F)cc3)cn12	none
C/C(=N\NC(=O)C1CC1)c1ccc(C)o1	none
COc1cc(C(=O)NCCc2sc(-c3cccc(F)c3)nc2C)cc(OC)c1OC	none
CN1C(C(=O)N2CCN(c3ccccc3)CC2)=CC(c2ccc(F)cc2)=NS1(=O)=O	none
O=C(NCCc1cccnc1)c1ccccc1F	none
OC(COCCOCCOCCOCc1ccccc1)C(O)COCCOCCOCCOCc1ccccc1 (centres undefined)	none
O=c1[nH]c(C2CCN(Cc3cccc(-c4cccs4)c3)CC2)nc2ccc(F)cc12	none
CC(=O)c1ccc(NC(=O)N[C@H]2CO[C@H]3[C@@H]2OC[C@H]3OC(=O)NC2CCCCC2)cc1	none
CCOc1ccc(CC(=O)NC2CCN(c3cc(-c4ccc(OC)cc4)[nH]n3)CC2)cc1	none
Cc1ccc(-c2nc(Cn3cnc4sccc4c3=O)co2)c(C)c1	none
CC(C)(C)CC(=O)NC(c1ccccc1)c1ccccc1	none
CC(C)=CCC1(CO)CCCN(Cc2cc(=O)n3cc(C)sc3n2)C1 (centres undefined)	KDM5B inhibitor 28µM
CC(NC(=O)c1ccc(-c2ccc(N3CCCCCC3)nc2)cc1)c1cccnc1 (centres undefined)	none
O=C1CCN(C2CCN(Cc3nc(COc4ccccc4)no3)CC2)CCN1	none
CCc1c(C(=O)Nc2ccc(C)cc2)cnn1-c1ccc(OC)nn1	none
CCC(C(=O)NCc1ccc(SC)cc1)n1nc(C)c2c(C)n(-c3ccccc3)nc2c1=O (centres undefined)	none
CCOC(=O)/C=C/c1cccc(C(C)=O)c1	none
Cc1ccccc1C(=O)N1CCn2c(nn(-c3ccc(F)cc3)c2=O)C1	none
Cc1c(Cl)ccc2c(C(=O)NC3CCC(C)CC3)cc(-c3cccnc3)nc12 (centres undefined)	none
O=C(OCc1ccccc1)N1CCC2(CC1)C(=NC1CCCCC1)NC(=O)N2c1cccnc1	KDM5B inhibitor 28.2µM
c1ccc(Nc2ccccn2)nc1	none
COc1ccc(NC(=O)c2nc3nc(C)cc(C)n3n2)cc1OC	none
Cc1noc(-c2ccccc2Cl)c1C(=O)NC(C)c1ccccc1 (centres undefined)	none
NS(=O)(=O)c1ccc(N/N=C/c2cccc(Br)c2)c([N+](=O)[O-])c1	none
O=C(NC1CCCCCCC1)c1ccc(F)cc1	none
CC(C)OCc1cccc(CNC(=O)CNC(=O)C2CCCC2)c1	none
CCOc1ccc(C(=O)NC2CCN(c3cc(-c4cccs4)[nH]n3)CC2)cc1OCC	none
CCC(CC)C(=O)N1CC(C(=O)NCCc2ccncc2)C2(CCOCC2)C1 (centres undefined)	none
C[C@H](O)c1onc(-c2ccc(F)cc2)c1C(=O)NC1CC1	none
Cc1cccc(NC(=O)N2CCc3c(C(=O)NC(C)(C)C)cccc32)c1	none
Cc1nc2scc(CC(=O)N3CCOCC3)n2c(=O)c1-c1cc(C)n(-c2ccc(C(C)C)cc2)n1	KDM5B inhibitor 25µM
CC(=O)c1ccccc1OCCN1CCN(C2CCS(=O)(=O)C2)CC1 (centres undefined)	none
COc1ccc(Cl)cc1C(=O)Nc1c(N2CCCC2)c2ccccc2oc1=O	none
COc1ccccc1-n1nc(-c2c(C)nc3scc(CC(=O)NCc4ccccc4)n3c2=O)cc1C	KDM5B inhibitor 25µM
Cn1nc(C(=O)N2CCc3nc4cc[nH]n4c(=O)c3C2)c2ccccc21	KDM5B inhibitor 31.6µM
Clc1cccc(CNCCCn2ccnc2)c1	none
Cc1c(CC(=O)NCC(c2ccccc2)c2ccccc2)c(=O)oc2cc(O)ccc12	none
COc1ccc(-c2nc3cc(C)ccc3cc2CN2CCN(C(C)=O)CC2)cc1	none
